According to PubChem BioAssay AID1376 (SRMLSC, 2008):
Out of some 220,000 compounds screened, about 530 (0.24%) were called active. Many of the other results were omitted from the sample, so actives are more common in it than they were. Measured potencies and affinities stand elsewhere. Values without a mark were called inactive. No stated cut-off is given here; in the data, active means inhibition above about 13%; inconclusive means no clear call, values can overlap the other calls; inactive means below that.

molecular target: Bifunctional protein GlmU (Mycobacterium tuberculosis (strain ATCC 25618 / H37Rv)) (UniProt P9WMN3); test: inhibition of mycobacterial GlmU enzyme – biochemical, glucosamine-1-phosphate acetyltransferase (AID 1376);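 further: 0% = complete reaction with vehicle and 100% = reaction without substrate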; settings: M. tuberculosis GlmU acetyltransferase enzyme assay; stronger effect = higher value;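 tested at 30 µM in the primary screen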
Sequence (P9WMN3 whole entry, looked up): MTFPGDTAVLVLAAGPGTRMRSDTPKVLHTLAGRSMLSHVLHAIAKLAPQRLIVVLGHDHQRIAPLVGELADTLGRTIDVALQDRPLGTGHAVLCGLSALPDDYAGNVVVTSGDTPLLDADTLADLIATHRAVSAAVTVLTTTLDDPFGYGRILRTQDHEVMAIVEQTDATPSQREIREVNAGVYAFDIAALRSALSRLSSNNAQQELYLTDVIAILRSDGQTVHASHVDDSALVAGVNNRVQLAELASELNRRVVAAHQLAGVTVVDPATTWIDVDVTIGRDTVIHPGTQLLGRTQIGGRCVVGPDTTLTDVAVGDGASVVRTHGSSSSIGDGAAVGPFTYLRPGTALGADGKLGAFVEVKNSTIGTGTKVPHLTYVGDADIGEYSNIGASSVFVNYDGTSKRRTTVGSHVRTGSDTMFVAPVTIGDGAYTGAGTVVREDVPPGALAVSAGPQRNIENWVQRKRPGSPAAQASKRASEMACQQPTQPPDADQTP

Compound	inhibition
O=[N+]([O-])c1cccc(/C=N/n2c(COc3ccccc3)n[nH]c2=S)c1	9.99%
CCOc1ccc(Br)cc1S(=O)(=O)N1CCCC1	-3.03%
O=C(O)c1cc(S(=O)(=O)Nc2ccc(N3CCCCC3)cc2)ccc1Cl	14.1% (active)
COc1cc(/C=C(\C#N)c2nc3ccccc3s2)cc([N+](=O)[O-])c1O	6.33%
CC(c1ccccc1)C1CC(=O)N(c2ccc(C(=O)O)cc2)C1=O (configuration not stated)	-1.47%
CC(NC(=O)c1ccco1)C(=O)OCc1cccc(Cl)c1 (configuration not stated)	2.75%
O=c1cc(O)c2ccc(O)cc2o1	4.26%
Cn1c(Cc2ccc3c(c2)OCO3)nnc1SCC(=O)N1CCc2ccccc2C1	1.71%
Cc1ccc(O)c(CCc2ccccc2)n1	-3.57%
COc1ccc(-c2cc(C(=O)N3CCN(c4ccccc4OC)CC3)no2)cc1OC	-2.36%
CCC(C)OC(=O)C[N+](C)(C)CCOC1CC2CCC1(C)C2(C)C (configuration not stated)	-2.89%
COc1ccccc1Cn1c(=S)[nH]c2cc(C(=O)NCc3cccnc3)ccc2c1=O	-2.96%
COc1ccccc1OCc1ccc(C(=O)NCC2CCCO2)o1 (configuration not stated)	1.7%
Cc1ccc(-n2ncc(C(=O)NCc3ccc4c(c3)OCO4)c2NC(=O)c2ccco2)cc1C	6.03%
C=CCOc1c2ccc(C(=O)NCc3ccc(C)cc3)cc2nn1C	1.15%
Cc1ccccc1-c1cc(=O)c2c(O)cccc2o1	-2.72%
Cc1c(-c2ccco2)[n+](=O)c2c(n1[O-])CCCCC2	3.97%
Cc1cc(N2CCN(S(=O)(=O)c3ccccc3)CC2)c2ccccc2n1	-2.32%
Cc1ccc(C(=O)Nc2ccc(C(=O)O)cc2)cc1S(=O)(=O)NCc1ccccc1	-0.6%
COC(=O)Cc1ccc(NC(=S)NCCSc2ccc(Cl)cc2)cc1	3.25%
CN(C)c1ccc(C=C(c2nnnn2-c2ccccc2)c2nnnn2-c2ccccc2)cc1	-2.49%
Cc1ccc(N2NC(=O)/C(=C/c3ccc(-c4ccc(Cl)c(C(=O)O)c4)o3)C2=O)cc1	7.4%
CCSC1=NCCN1C(=O)c1c(-c2ccccc2Cl)noc1C	4.4%
CCCCCC(=O)c1c(C)[nH]c(C(=O)OCC)c1C	2.82%
COc1ccc(NC(=O)/C(Cl)=C(/Cl)S(=O)Cc2ccc(C)cc2)cn1 (configuration not stated)	7.38%

Compound	inhibition
N#CC1=C(N)N(c2ccccc2)C2=C(C(=O)CCC2)C1c1cccs1 (configuration not stated)	2.47%
CCOc1ccc(C(=O)NCC(=O)OCC(=O)Nc2ccc(C)c(S(=O)(=O)N(C)C)c2)cc1	-3.11%
Clc1ccc(Cn2cnc3ccccc32)cc1	-0.58%
CC(NC(=O)c1ccco1)C1COc2ccccc2O1 (configuration not stated)	1.62%
NS(=O)(=O)c1cccc(NC(=O)CN2CCc3ccccc32)c1	-0.92%
Cc1cc(C)n(-c2nc(C)nc(N)n2)n1	-5.19%
COc1ccc(NC(=O)c2cccs2)cc1	-2.83%
c1ccc(CSc2nnc(-c3ccco3)n2Cc2ccco2)cc1	13% (active)
C/C(=N\O)c1cc(Cl)cc(Cl)c1O	-5.49%
COc1ccc(NC(=O)Nc2ccccn2)cc1OC	5.35%
CC(=O)c1ccc(S(=O)(=O)N2CCNCC2)cc1	1.28%
Cc1ccc(C)c(NCc2ccccc2CO)c1	-3.27%
O=C(/C=C/c1ccco1)Nc1ccc(Oc2ccc(Cl)cc2)cc1	2.3%
CC(=O)Nc1ccc(S(=O)(=O)Nc2nc3ccc(C)cc3s2)cc1	13.2% (active)
Cc1c(-c2ccco2)[n+](=O)c2c(n1[O-])CCC2	14.9% (active)
CCCC1=C(C(=O)OCC)C(c2ccco2)C(C#N)=C(N)O1 (configuration not stated)	0.05%
COc1ccc(NC2=C(Cl)C(=O)N(c3ccccc3)C2=O)c(OC)c1	4.46%
NS(=O)(=O)c1ccc(NC(=O)CSc2nnc(COc3ccccc3Cl)n2C2CC2)cc1	13.3% (active)
CCN(CC)S(=O)(=O)c1ccc(NC(=O)COC(=O)c2ccc(-n3nc(C)cc3C)cc2)cc1	2.95%
Cc1noc(C)c1COC(=O)CCOc1ccccc1	13.2% (active)
O=C(CNc1cccc(C(F)(F)F)c1)N/N=C/c1cccc(Br)c1	-0.17%
Oc1ccc(/C=N/N(Cc2ccccc2)c2ccccc2)c(O)c1O	13.5% (active)
CC1=CC(C)(C)N(C)C(=O)N1c1ccc(Cl)cc1	-0.04%
CCCc1ccc(C(=O)NNC(=O)c2ccc(Cl)cc2)cc1	17.1% (active)
O=C(CCSc1ccccc1)Nc1nnc(-c2ccccc2)o1	-1.24%

Compound	inhibition
O=C1S/C(=C\C=C\c2ccco2)C(=O)N1c1ccc(O)cc1	11.9%
CC(C)C(NC(=O)C1CCC(C(C)(C)C)CC1)C(=O)NCc1cccnc1 (configuration not stated)	5%
Cc1ccc(NC(=O)Cn2nnc3ccccc32)cc1	-1.28%
COc1cc2c(C#N)c(N3CCCCC3)nc(N)c2c(N)n1	-2.38%
CCN(C(=O)c1nn(-c2ccc(OC)cc2)c(=O)c2c1c1ccccc1n2C)c1ccc(OC)cc1	-3.7%
CN(C)C(=S)NC(C)(C)C	1.31%
CN(C)CCCOC(=O)c1cc2ccccc2o1	-2.64%
Cc1cc2c3ccccc3ncn2n1	4.82%
Cc1nn(C)cc1/C=C1\SC(=S)NC1=O	4.22%
Cc1ccccc1OCc1nc(C#N)c(N2CCCC2)o1	-2.21%
Cc1nc2c(c(=O)[nH]1)C(c1ccccc1Cl)c1c(c3ccccc3oc1=O)O2 (configuration not stated)	2.13%
CC(CO)Nc1nc(SCc2ccccc2)nc2sc3c(c12)CCC3 (configuration not stated)	-17.2%
COc1cc(/C=C(\C#N)C(=O)NCC2CCCO2)ccc1OCC(=O)O (configuration not stated)	-0.12%
COc1ccc(C(=O)N2CCOCC2)cc1Br	-2.45%
CC1=C(C(=O)Nc2ccccc2)C(c2cccs2)n2nnnc2N1 (configuration not stated)	-3.97%
CC(=O)NC(=O)NC1OC(=O)C(Cl)=C1Cl (configuration not stated)	2.53%
Cc1cc(C)cc(NC(=S)NC(=O)CCN2C(=O)c3ccccc3C2=O)c1	13.3% (active)
CC(=O)Nc1ccc2nc3ccccc3nc2c1	3.15%
Cc1cnc(C)c(N2CCC(C(=O)NCc3ccco3)CC2)n1	-3.63%
N/C(=N\S(=O)(=O)c1cc(C(F)(F)F)cc(C(F)(F)F)c1)c1cccs1	13.9% (active)
COc1ccc(/C=C(\C)c2nc(C)c(-c3ccccc3)c(=O)[nH]2)cc1	4.53%
COc1cc2c(cc1OC)C(SC)=NC(C)(C)C2	8.72%
Cc1ccccc1NC(=O)CS(=O)(=O)c1cn(CC(=O)N2CCOCC2)c2ccccc12	-2.25%
CCOC(=O)C1=C(C)Nc2nc3ccccc3n2C1c1ccc(O)cc1 (configuration not stated)	6.95%
CCOC(=O)C1=C(N)N(c2ccccc2)C(=O)C1	1.91%

Compound	inhibition
O=C(N/N=C\c1ccccn1)C1c2ccccc2Oc2ccccc21	-4.47%
O=C(NC(=S)Nc1cc(S(=O)(=O)N2CCOCC2)ccc1N1CCOCC1)c1ccco1	1.22%
O=C(c1cc2cc(Cl)cc(Cl)c2oc1=O)N1CCOCC1	-1.07%
Cc1noc(NS(=O)(=O)c2ccc(N/C=C\C(=O)c3ccccc3)cc2)c1C	1.37%
COc1ccc(C(=O)O)c(O)c1	1.05%
N#CC12CNCC1CN=N2 (configuration not stated)	15.5% (active)
COC(=O)CCSC(=S)N1CCOCC1	-0.58%
O=C1CC(=O)N(c2cccc(F)c2)N1	8.59%
Cc1ccc(N2C(=O)NC(=O)/C(=C\c3ccoc3)C2=O)cc1	0.76%
COc1ccc2ccccc2c1C1CC(=O)N2CN(C)CSC2=C1C#N (configuration not stated)	13.8% (active)
COc1ccc(CCn2c3c(c(=O)[nH]c2=O)C(NC(=O)c2cccs2)(C(F)(F)F)C(=O)N3)cc1OC (configuration not stated)	13.3% (active)
O=C(/C=C/NNC(=O)c1cccc(Br)c1)c1cccc(Br)c1	12.9% (active)
CCCSc1nc2c(c(=O)[nH]c(=O)n2C)n1CC(O)COc1ccccc1 (configuration not stated)	14.1% (active)
O=c1c2c([nH]c3ccccc13)CCCCCC2	13.9% (active)
Cn1c(=N)n(CC(=O)c2ccccc2)c2ccccc21	3.23%
COc1ccc(C)cc1NC(=O)NC(C)c1ccncc1 (configuration not stated)	-4.98%
CC(=O)Nc1ccc(NC(=O)CCCSc2nc3ccccc3[nH]2)cc1	-7.79%
COc1cc2c(cc1NS(=O)(=O)N1CCCCC1)oc1ccccc12	14.6% (active)
Cc1oc(/N=C/c2c(O)ccc3ccccc23)c(C#N)c1C	-4.74%
COc1ccc(-c2ccc(-c3noc(-c4ccccc4)n3)c(OC)n2)cc1	6.47%
Clc1cccc(/C=N/Nc2nc(Cl)nc3ccccc23)c1	-3.16%
CCn1c(=O)c2c(nc3n2CCN3c2ccccc2)n(C)c1=O	-6.14%
